Data from PubChem BioAssay AID1159580 (chemical genetic matrix, 2015).
About 2,000 (36%) of roughly 5,500 compounds were called active. Inconclusive results (about 18%) are left out. This is one part of the list. A number with no mark means an inactive call. Cut-off read from the data, not from the text of the source: active = normalized growth mostly below about 0.91 (no sharp cut-off); inconclusive = no clear call, values can overlap the other calls; inactive = mostly above about 0.92.

Experiment: chemical genetic growth profiling, strain panel (AID 1159580);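 note: tested at 20 µM; growth read once vehicle control cultures reached saturation at 30 °C; 1 = growth at the plate median or of vehicle wells; lower values mean less growth of the strain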
Conditions: growth OD

CC(=O)O[C@]1(C(C)=O)CCC2C3C[C@H](C)C4=CC(=O)CC[C@]4(C)C3CC[C@@]21C (stereo partly drawn)
normalized growth (S. cerevisiae deletion strains, locus YJR075W, strain HOC1, active compounds read low): 0.99 | normalized growth (S. cerevisiae deletion strains, locus YKL009W, strain mrt4, active compounds read low): 0.973 | normalized growth (S. cerevisiae deletion strains, locus YKL068W, active compounds read low): 0.971 | normalized growth (S. cerevisiae deletion strains, locus YKL085W, strain MDH1 (second series), active compounds read low): 0.977 | normalized growth (S. cerevisiae deletion strains, locus YKL085W, strain MDH1, active compounds read low): 0.977 | normalized growth (S. cerevisiae deletion strains, locus YKL160W, strain elf1, active compounds read low): 0.911 | normalized growth (S. cerevisiae deletion strains, locus YKL190W, strain CNB1, active compounds read low): 0.989 | normalized growth (S. cerevisiae deletion strains, locus YKR001C, strain vps1, active compounds read low): 0.956 | normalized growth (S. cerevisiae deletion strains, locus YKR026C, strain gcn3, active compounds read low): 0.981 | normalized growth (S. cerevisiae deletion strains, locus YKR091W, strain srl3, active compounds read low): 0.959 | normalized growth (S. cerevisiae deletion strains, locus YLL001W, strain dnm1, active compounds read low): 0.894 (active) | normalized growth (S. cerevisiae deletion strains, locus YLL026W, active compounds read low): 0.976 | normalized growth (S. cerevisiae deletion strains, locus YLL041C, strain sdh2, active compounds read low): 0.968 | normalized growth (S. cerevisiae deletion strains, locus YLR027C, strain aat2, active compounds read low): 0.976 | normalized growth (S. cerevisiae deletion strains, locus YLR039C, strain RIC1, active compounds read low): 1.05 | normalized growth (S. cerevisiae deletion strains, locus YLR058C, strain SHM2, active compounds read low): 0.979 | normalized growth (S. cerevisiae deletion strains, locus YLR102C, strain apc9, active compounds read low): 0.989 | normalized growth (S. cerevisiae deletion strains, locus YLR113W, strain HOG1, active compounds read low): 0.965 | normalized growth (S. cerevisiae deletion strains, locus YLR221C, strain rsa3, active compounds read low): 0.9 (active) | normalized growth (S. cerevisiae deletion strains, locus YLR258W, strain gsy2, active compounds read low): 0.949 | normalized growth (S. cerevisiae deletion strains, locus YLR262C, strain YPT6 (second series), active compounds read low): 0.815 (active) | normalized growth (S. cerevisiae deletion strains, locus YLR262C, strain YPT6, active compounds read low): 0.957 | normalized growth (S. cerevisiae deletion strains, locus YLR268W, strain sec22, active compounds read low): 0.977 | normalized growth (S. cerevisiae deletion strains, locus YLR320W, strain mms22, active compounds read low): 0.875 (active) | normalized growth (S. cerevisiae deletion strains, locus YLR330W, strain CHS5, active compounds read low): 0.988 | normalized growth (S. cerevisiae deletion strains, locus YLR342W, strain FKS1 (second series), active compounds read low): 0.984 | normalized growth (S. cerevisiae deletion strains, locus YLR342W, strain FKS1, active compounds read low): 0.948 | normalized growth (S. cerevisiae deletion strains, locus YLR357W, strain rsc2, active compounds read low): 0.939 | normalized growth (S. cerevisiae deletion strains, locus YLR370C, strain arc18, active compounds read low): 0.925 | normalized growth (S. cerevisiae deletion strains, locus YLR371W, strain rom2, active compounds read low): 0.985 | normalized growth (S. cerevisiae deletion strains, locus YLR384C, strain iki3, active compounds read low): 0.977 | normalized growth (S. cerevisiae deletion strains, locus YLR418C, strain cdc73, active compounds read low): 0.829 (active) | normalized growth (S. cerevisiae deletion strains, locus YML016C, strain PPZ1, active compounds read low): 0.996 | normalized growth (S. cerevisiae deletion strains, locus YML032C, strain rad52, active compounds read low): 0.984 | normalized growth (S. cerevisiae deletion strains, locus YML120C, strain ndi1, active compounds read low): 0.916 | normalized growth (S. cerevisiae deletion strains, locus YML124C, strain tub3, active compounds read low): 0.986 | normalized growth (S. cerevisiae deletion strains, locus YMR058W, strain fet3, active compounds read low): 0.968 | normalized growth (S. cerevisiae deletion strains, locus YMR078C, strain ctf18, active compounds read low): 0.97 | normalized growth (S. cerevisiae deletion strains, locus YMR125W, strain sto1, active compounds read low): 0.947 | normalized growth (S. cerevisiae deletion strains, locus YMR129W, active compounds read low): 0.972 | normalized growth (S. cerevisiae deletion strains, locus YMR205C, strain PFK2, active compounds read low): 0.906 | normalized growth (S. cerevisiae deletion strains, locus YMR223W, strain ubp8, active compounds read low): 0.917 | normalized growth (S. cerevisiae deletion strains, locus YMR231W, strain pep5, active compounds read low): 0.978 | normalized growth (S. cerevisiae deletion strains, locus YMR263W, strain SAP30, active compounds read low): 0.989 | normalized growth (S. cerevisiae deletion strains, locus YMR307W, strain GAS1, active compounds read low): 0.992 | normalized growth (S. cerevisiae deletion strains, locus YNL067W, strain RPL9B, active compounds read low): 0.993 | normalized growth (S. cerevisiae deletion strains, locus YNL071W, strain lat1, active compounds read low): 0.876 (active) | normalized growth (S. cerevisiae deletion strains, locus YNL153C, strain GIM3, active compounds read low): 0.983 | normalized growth (S. cerevisiae deletion strains, locus YNL183C, strain NPR1, active compounds read low): 0.951 | normalized growth (S. cerevisiae deletion strains, locus YNL209W, strain ssb2, active compounds read low): 0.958 | normalized growth (S. cerevisiae deletion strains, locus YNL233W, strain BNI4, active compounds read low): 0.989 | normalized growth (S. cerevisiae deletion strains, locus YNL248C, strain rpa49, active compounds read low): 0.955 | normalized growth (S. cerevisiae deletion strains, locus YNL250W, strain rad50, active compounds read low): 0.986 | normalized growth (S. cerevisiae deletion strains, locus YNL271C, strain bni1, active compounds read low): 0.969 | normalized growth (S. cerevisiae deletion strains, locus YNL298W, strain CLA4, active compounds read low): 0.953 | normalized growth (S. cerevisiae deletion strains, locus YNL307C, strain MCK1, active compounds read low): 0.914 | normalized growth (S. cerevisiae deletion strains, locus YNL322C, strain KRE1 (second series), active compounds read low): 0.962 | normalized growth (S. cerevisiae deletion strains, locus YNR049C, strain mso1, active compounds read low): 0.974 | normalized growth (S. cerevisiae deletion strains, locus YNR052C, strain pop2, active compounds read low): 0.994 | normalized growth (S. cerevisiae deletion strains, locus YOL012C, strain htz1): 1.07 | normalized growth (S. cerevisiae deletion strains, locus YOL147C, strain pex11, active compounds read low): 0.983 | normalized growth (S. cerevisiae deletion strains, locus YOR001W, strain rrp6, active compounds read low): 1.01 | normalized growth (S. cerevisiae deletion strains, locus YOR061W, strain CKA2, active compounds read low): 0.987 | normalized growth (S. cerevisiae deletion strains, locus YOR069W, strain VPS5, active compounds read low): 0.984 | normalized growth (S. cerevisiae deletion strains, locus YOR070C, strain gyp1, active compounds read low): 0.967 | normalized growth (S. cerevisiae deletion strains, locus YOR080W, strain dia2, active compounds read low): 0.97 | normalized growth (S. cerevisiae deletion strains, locus YOR083W, strain WHI5, active compounds read low): 0.927 | normalized growth (S. cerevisiae deletion strains, locus YOR106W, strain vam3, active compounds read low): 0.95 | normalized growth (S. cerevisiae deletion strains, locus YOR136W, strain idh2, active compounds read low): 1 | normalized growth (S. cerevisiae deletion strains, locus YOR144C, strain elg1, active compounds read low): 0.997 | normalized growth (S. cerevisiae deletion strains, locus YOR184W, strain ser1, active compounds read low): 0.875 | normalized growth (S. cerevisiae deletion strains, locus YOR231W, strain MKK1, active compounds read low): 0.998 | normalized growth (S. cerevisiae deletion strains, locus YOR265W, strain rbl2, active compounds read low): 0.986 | normalized growth (S. cerevisiae deletion strains, locus YOR270C, strain vph1, active compounds read low): 0.867 | normalized growth (S. cerevisiae deletion strains, locus YOR290C, strain snf2, active compounds read low): 0.873 | normalized growth (S. cerevisiae deletion strains, locus YOR316C, strain cot1, active compounds read low): 0.986 | normalized growth (S. cerevisiae deletion strains, locus YPL051W, strain arl3, active compounds read low): 0.937 | normalized growth (S. cerevisiae deletion strains, locus YPL055C, strain LGE1, active compounds read low): 0.963 | normalized growth (S. cerevisiae deletion strains, locus YPL078C, strain atp4, active compounds read low): 0.939 | normalized growth (S. cerevisiae deletion strains, locus YPL106C, strain sse1, active compounds read low): 0.991 | normalized growth (S. cerevisiae deletion strains, locus YPL240C, strain hsp82, active compounds read low): 0.967 | normalized growth (S. cerevisiae deletion strains, locus YPL256C, strain CLN2, active compounds read low): 1 | normalized growth (S. cerevisiae deletion strains, locus YPR119W, strain clb2, active compounds read low): 0.986 | normalized growth (S. cerevisiae deletion strains, locus YPR141C, strain kar3, active compounds read low): 0.954 | normalized growth (S. cerevisiae deletion strains, locus YPR163C, strain tif3, active compounds read low): 0.982 | normalized growth (S. cerevisiae deletion strains, locus YPR167C, strain met16, active compounds read low): 0.982 | normalized growth (S. cerevisiae deletion strains, strain wtn01, active compounds read low): 0.955 | normalized growth (S. cerevisiae strains, strain wild type, active compounds read low): 0.991
